For eight molecules, growth results are on record in PubChem BioAssay (NCI).

This is part of a sample that, as a whole, favours compounds with a hit. Of some 83,000 tested, about 20% had one in any assay.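 In brief: 96-well plates, 48 h treatment, single concentration, percent growth endpoint.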 Values without a mark were called inactive. Calls of active or inactive are those of the source. The calls were made as follows: active = growth percent below 10; inactive = the rest.

What all share (assay): NCI-60 one-dose screen, 48 h (100 = growth as untreated, 0 = no growth, -100 = all killed)
Details in all cases: 10 µM unless noted

Test [1] deals with DU-145 prostate.
The subject of test [2] is K-562 leukemia.
The test system of test [3] is MALME-3M melanoma.
Test [4] deals with RXF 393 renal.
For test [5], the system named is SF-268 CNS.
The test system of test [6] is SF-295 CNS.
Test [7] relates to SF-539 CNS.
Test [8] has as its system UACC-257 melanoma.
Test [9] concerns M14 melanoma.
In test [10] the test system is HCT-15 colon.
Test [11] has as its system HT29 colon.
The subject of test [12] is SNB-75 CNS.
For test [13], the system named is SNB-19 CNS.
For test [14], the system named is U251 CNS.
In test [15] the test system is PC-3 prostate.
For test [16], the system named is SK-MEL-5 melanoma.
The test system of test [17] is UACC-62 melanoma.
For test [18], the system named is SK-MEL-28 melanoma.

For `Cc1cc(C)cc(C(=O)Nc2cccc(-c3cn(-c4ccc(S(N)(=O)=O)cc4)nn3)c2)c1`, the growth in [1] is 72.1%; in [2] it was 19.1%; in [3] it was 20.4%; in [4], -26.1% (active); in [5] it was 16.6%; in test [6], -36.6% (active). The growth was -84.3% (active) in [7]; 76.2% in test [8]; 73.4% in [9]; 79% in test [10]; 80.4% in test [11]; -7.62% (active) in test [12]. In addition, the growth in [13] was -27.9% (active); in [14] it was 10.9%; in test [15], 83%; in test [16], 24.4%; in [17] it was 12.2%; in test [18], 62.4%.
Regarding `N#Cc1c(-c2ccc(Br)cc2)nc2n[nH]c(-c3ccc(Br)cc3)c2c1-c1ccc(C(F)(F)F)cc1`, the growth in test [1] is 26.2%; in test [2] it was -9.32% (active); in test [3] it was -14.5% (active); in [4], 46.7%; in test [5], 34.7%; in test [6] it was 1.6% (active). The growth in test [7] was 54.2%; in test [8], 28.5%; in [9], 29.2%; in [10], 5.75% (active); in test [11] it was 20.6%; in [12] it was -3.08% (active). Besides, the growth was 20.5% in [13]; 20.7% in test [14]; 14.5% in [15]; 14.3% in test [16]; 0.103% (active) in test [17]; 49.5% in test [18].
Take `CCOC(=O)C1=C(N)N(c2ccccc2)C2=C(C(=O)CC(C)(C)C2)C1c1ccc(Cl)cc1Cl` (centres undefined): the growth was 46% in test [1]; 13% in [2]; 27.9% in test [3]; 21.2% in test [4]; 52.1% in test [5]; 23.6% in test [6]. Besides, the growth in test [7] is 33.3%; in test [8] it was 35%; in test [9], 41.3%; in [10], 14%; in [11], 35%; in test [12] it was 41.2%. For the same molecule, the growth in [13] was 28.1%; in [14], 27.6%; in [15], 9.99% (active); in test [16] it was -1.66% (active); in [17], 27.2%; in test [18], 51.3%.
On to `O=C(O)c1cccc(-c2ccc(/C=N/NC(=O)c3[nH]c4ccc(Br)cc4c3-c3ccccc3)o2)c1`, for which the growth is 98.7% in [1]; 65.8% in test [2]; 55.2% in test [3]; 24.7% in [4]; 47.6% in test [5]; 72.3% in test [6]. For the same molecule, the growth in [7] was 11.8%; in test [8] it was 93.8%; in test [9] it was 65.9%; in test [10], 70.4%; in [11] it was 107%; in test [12], 57.8%. Besides, the growth in test [13] is 30.7%; in test [14] it was 34.7%; in [15], 86.4%; in test [16], 84.2%; in [17] it was 35.5%; in test [18], 53.2%.
Take `O=C(N/N=C/c1ccc(-c2ccc(O)cc2)s1)c1[nH]c2ccc(Br)cc2c1-c1ccccc1`: the growth is 30.1% in test [1]; 2.31% (active) in test [2]; -2.08% (active) in [3]; -29.5% (active) in test [4]; 28.9% in test [5]; 0.137% (active) in test [6]. The growth was -57.2% (active) in [7]; 53.9% in [8]; 9.8% (active) in test [9]; 6.81% (active) in test [10]; -71.4% (active) in test [11]; -12.7% (active) in [12]. Also, the growth is 20.2% in test [13]; 25.7% in [14]; 7.47% (active) in test [15]; 5.31% (active) in test [16]; -13.1% (active) in test [17]; 1.23% (active) in [18].
Turning to `CC(=O)Oc1ccccc1C(=O)[Se]C(=NC1CCCCC1)NC1CCCCC1`, the growth in test [1] is -80% (active); in [2], 3.88% (active); in test [3], -91.8% (active); in [4], -99.7% (active); in [5], 8.57% (active); in [6], -78.9% (active). In addition, the growth in [7] was -98.7% (active); in test [8], -89.9% (active); in test [9], -73.7% (active); in test [10], -73.5% (active); in test [11] it was -60.8% (active); in test [12] it was -63.3% (active). Further, the growth in test [13] was -94.9% (active); in test [14], -87% (active); in [15] it was -31% (active); in test [16] it was -89.3% (active); in [17], -90.7% (active); in [18], -89.1% (active).
For the molecule `Cc1c(C(=O)NNC(=O)Nc2ccc(Cl)cc2)nnn1-c1ccc(Br)cc1`, the growth in test [1] is 99.5%; in test [2], 92.2%; in [3], 90.7%; in test [4] it was 90.5%; in [5], 103%; in test [6], 98.8%. Also, the growth in [7] was 102%; in test [8], 99%; in test [9] it was 101%; in test [10], 97%; in test [11], 97.2%; in test [12], 90.2%. Also, the growth in [13] is 91.4%; in [14] it was 104%; in test [15], 103%; in test [16], 99.4%; in [17] it was 88.7%; in test [18], 96.5%.
Turning to `N#Cc1c(-c2cccnc2)cc(-c2ccc3ccccc3c2)[nH]c1=O`, the growth in test [1] is 80.2%; in test [2] it was 86.6%; in [3], 94.8%; in test [4], 50.6%; in test [5], 71.7%; in test [6] it was 71.4%. Further, the growth in [7] was 7.22% (active); in test [8] it was 105%; in test [9], 116%; in test [10], 80.7%; in test [11] it was 111%; in [12], 14.4%. Also, the growth in test [13] was 66.1%; in [14] it was 77.7%; in test [15], 95.5%; in [16], 78.2%; in test [17], 93.8%; in test [18], 104%.
